PI5P4Ka inh: qHTS for Inhibitors of phosphatidylinositol 5-phosphate 4-kinase (PI5P4K); Phosphatidylinositol 5-phosphate 4-kinase type-2 alpha (Homo sapiens), P48426; PI5P4Kalpha enzyme, ADP-Glo luminescence, 60 min; stronger effect = lower value; max response, %; 1.2% of 330,000 active; AID 652105, 2013; active means max response of -50% or lower; inconclusive means between -30% and -50%; inactive means -30% or higher; further: value at the top dose of about 77 µM; on the % scale 0 is the no-effect control and ±100 the full control effect
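PI5P4Kalpha ADP-Glo assay; 5 microM ATP final; 60 min RT reaction; HEPES pH 7.4/EGTA/CHAPS, 5% DMSO; controls lacking substrate or enzyme; luminescent end-point.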
Rango complex inh: qHTS Assay for Inhibitors of Rango (Ran-regulated importin-beta cargo) - Importin beta complex formation | 0.031% of 340,000 active | AID 540263, 2011 | Potency, µM (doses to about 92.2 µM), for inactives: at the top dose inhibition of complex formation | Importin subunit beta-1 (Homo sapiens), Q14974 | Rango CFP/YFP FRET sensor + importin beta, 45 min; calls by dose curve;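 further: potency means the concentration at half of the fitted maximal effect; 0% = DMSO wells and 100% = buffer wells lacking importin beta; nearly all actives have a fitted effect of over 15% in size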
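FRET biosensor Rango (snurportin 1 IBB between N-terminal EYFP and C-terminal Cerulean), 50 nM in PBS/1 mM DTT/0.02% Tween-20/0.1% BSA, preincubated 5 min RT with compound; 0.125 microM importin beta added, 45 min RT, CFP/YFP FRET ratio read.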
PLK1 PBD inh: qHTS for Inhibitors of PLK1-PDB (polo-like kinase 1 - polo-box domain): Primary Screen | Plk1 PBD binding of FITC phosphopeptide, fluorescence polarization | Serine/threonine-protein kinase PLK1 (Homo sapiens), P53350 | Potency, µM, inactives show max response, negative = inhibition, most hits filed as inhibitors | 2.8% of 360,000 active; further: potency means the concentration at half of the fitted maximal effect; series mostly up to about 57 µM; on the % scale 0 is the no-effect control and ±100 the full control effect; nearly all actives have a fitted effect of over 65% in size
VDR inh: Inhibitors of the vitamin D receptor (VDR): qHTS | Vitamin D3 receptor (Homo sapiens), P11473 | VDR-SRC2-3 peptide fluorescence polarization, 2 h | Potency, µM, without a hit: max response, negative = inhibition, actives largely listed as inhibitors | 0.93% of 400,000 active | AID 504847, 2011; further: potency means the concentration at half of the fitted maximal effect; on the % scale 0 is the no-effect control and ±100 the full control effect
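Reagent solutions, kept cold and dark, are dispensed first; compounds are then pinned in at 23 nl, plates briefly spun, and incubated 2 h at ambient temperature. Inhibition of VDR–SRC2-3 peptide binding is read by fluorescence polarization.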
Rango release inh: qHTS Assay for Inhibitors of RanGTP induced Rango (Ran-regulated importin-beta cargo) - Importin beta complex dissociation. Snurportin-1 (Homo sapiens) + GTP-binding nuclear protein Ran (Homo sapiens) + Importin …. Biochemical FRET Rango-importin beta, RanGTP-induced dissociation. Potency, µM (top dose mostly 46.1 µM), for the others: top-dose activity change, negative = inhibition. 0.071% of 340,000 active. AID 540253, 2011; calls by dose curve; further: potency means the concentration at half of the fitted maximal effect; % of control where 0% means no effect; nearly all actives have a fitted effect of over 45% in size
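Rango (0.1 uM)–importin beta (0.25 uM) complex; RanGTP-RCC1 trigger; 45 min RT; CFP/YFP FRET read.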
GCN5L2 inh: qHTS Assay for Inhibitors of GCN5L2 | AID 504327, 2011 | Histone acetyltransferase KAT2A (Homo sapiens), Q92830 | Potency, µM (titrated, usually from 58.9 µM), without a hit: at the top dose activity change, negative = inhibition, hits mostly inhibitors | 0.21% of 390,000 active | GCN5L2 HAT assay, ThioGlo1 CoA-SH fluorescence; further: potency means the concentration at half of the fitted maximal effect; on the % scale 0 is the no-effect control and ±100 the full control effect
Target sequence (Q92830 whole entry, looked up): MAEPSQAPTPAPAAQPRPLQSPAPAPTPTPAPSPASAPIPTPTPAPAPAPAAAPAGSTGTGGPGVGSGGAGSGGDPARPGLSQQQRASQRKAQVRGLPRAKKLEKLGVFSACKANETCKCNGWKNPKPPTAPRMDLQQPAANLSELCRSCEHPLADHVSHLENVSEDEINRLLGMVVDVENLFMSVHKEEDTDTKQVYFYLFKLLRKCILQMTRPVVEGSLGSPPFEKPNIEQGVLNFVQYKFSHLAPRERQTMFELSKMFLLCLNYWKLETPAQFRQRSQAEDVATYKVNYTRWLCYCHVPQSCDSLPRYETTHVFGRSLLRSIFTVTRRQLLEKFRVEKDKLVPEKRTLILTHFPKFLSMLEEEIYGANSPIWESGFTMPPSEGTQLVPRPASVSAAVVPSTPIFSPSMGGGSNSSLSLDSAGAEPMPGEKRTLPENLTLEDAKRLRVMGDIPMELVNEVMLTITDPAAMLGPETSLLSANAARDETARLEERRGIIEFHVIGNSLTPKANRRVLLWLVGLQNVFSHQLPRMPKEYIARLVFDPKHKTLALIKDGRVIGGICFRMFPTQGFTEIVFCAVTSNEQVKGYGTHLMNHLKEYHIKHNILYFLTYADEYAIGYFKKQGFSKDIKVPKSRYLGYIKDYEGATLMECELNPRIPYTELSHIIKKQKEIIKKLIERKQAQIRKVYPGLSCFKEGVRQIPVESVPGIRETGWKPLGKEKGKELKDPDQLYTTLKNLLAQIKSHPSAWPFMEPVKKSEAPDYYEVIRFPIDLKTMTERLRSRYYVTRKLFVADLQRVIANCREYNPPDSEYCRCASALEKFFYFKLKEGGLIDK
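Titration-based screen in which CoA formation is detected via maleimide probe ThioGlo1 (50uM) turning fluorescent on thiol reaction; substrates H3(1-25) 75uM and acetyl-CoA 70uM, GCN5L2 20nM, 20 min incubation at room temperature.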
* marks the source's active call; other numbers are inactive results; u = inconclusive; x = not tested or not shown. Most compounds without a hit are left out; they make up all but 3.6% or so of the library. Unless noted, the call rests on the fitted dose curve; in most records, active means well fitted curve in the direction sought with a large enough effect; inconclusive means small, poorly fitted or top-dose-only effect, or another doubt; inactive means no such curve, though single readings can be large; an effect the other way counts as inactive or inconclusive.

SMILES | PI5P4Ka inh | Rango complex inh | PLK1 PBD inh | VDR inh | Rango release inh | GCN5L2 inh
CCOc1cccc(CNc2ccc(O)cc2)c1OCc1ccc(Cl)cc1 | -13 | -4% | -8% | u | -3% | -13%
COc1ccc(C2c3[nH]c4ccccc4c3CCN2C(=O)c2ccc(=O)n(C)n2)c(F)c1 (stereo not drawn) | 1 | u | 2% | -7% | -20% | 1%
O=C(N/N=C/c1cc(Cl)cc([N+](=O)[O-])c1O)c1cc(-c2ccccn2)nc2ccccc12 | -62* | 0% | u | 3% | 10% | -5%
CSc1ccc(-c2sc(Nc3ccccc3)n[n+]2-c2ccccc2)cc1 | -53* | 3% | 24µM* | -12% | -5% | u
CN(C(=O)c1ccc2c(c1)N(Cc1ccccc1F)C(=O)c1ccccc1S2(=O)=O)C1CCCCC1 | x | x | x | -13% | x | -7%
O=C(O)CCN1C(=O)/C(=C\c2cccc(OCc3ccccc3)c2)SC1=S | 2 | -1% | 19µM* | u | -7% | u
COc1cc(NS(=O)(=O)c2ccc(NC(=S)NC(=O)c3sc4cc(F)ccc4c3Cl)cc2)nc(OC)n1 | u | -5% | 27µM* | u | u | 5%
CCc1ccc(NC(=O)Cn2c(=O)n(CCCCC(=O)NCCc3ccccc3)c(=O)c3ccccc32)cc1 | x | x | x | -3% | x | 0%
O=C1N/C(=N\S(=O)(=O)Cc2ccccc2)S/C1=C/c1cc([N+](=O)[O-])ccc1O | u | u | -3% | u | u | -6%
C/C=C/COc1nc2c(c(=O)n(C)c(=O)n2C)n1C | u | 1% | 3µM* | -15% | -14% | -3%
Cc1cccc(-c2nc(S(=O)(=O)c3ccccc3)c(N3CCN(c4ccccc4)CC3)o2)c1 | x | x | x | 4% | x | -2%
COc1ccc(-n2c(C)cc(/C=C/c3nc(O)c([N+](=O)[O-])c(=O)[nH]3)c2C)cc1 | -52* | 6% | -20% | 8% | -10% | -5%
Cn1nnnc1SCC1=C(C(=O)O)N2C(=O)[C@@H](NC(=O)[C@H](O)c3ccccc3)[C@H]2SC1 | u | -4% | 13µM* | -25% | -8% | -11%
O=C(N/N=C/c1cccc(C(F)(F)F)c1)c1cc2c(s1)-c1ccccc1CC2 | -1 | 0% | -3% | -1% | -13% | u
CCCOc1ccc(Cl)cc1CNc1ccccc1 | -2 | -2% | 17µM* | -10% | 36% | 3%
COC(=O)CC1C(=O)NCCN1C(=S)NC(=O)c1sc2ccccc2c1Cl (stereo not drawn) | -28 | -3% | 19µM* | -5% | 4% | -2%
Cc1ccc(SCC(=O)Nc2cc(C)on2)cc1 | -2 | -1% | u | -15% | -2% | -3%
CCN(CC)c1cccc(OC2=NS(=O)(=O)c3ccccc32)c1 | -10 | 0% | 3.4µM* | -4% | -4% | -3%
CCc1cc2c(-c3ccccc3)cc(=O)oc2cc1OCC(C)=O | 5 | 2% | -16% | -20% | 0% | -9%
COc1ccc(OC)c(C2C(C#N)=C(N)Oc3c2c(C)nn3-c2cccc(Cl)c2)c1 (stereo not drawn) | x | -5% | 24µM* | -8% | -2% | -10%
FC(F)(F)c1cc(Cl)c2nnc(-c3cccnc3)n2c1 | 4 | 0% | 0% | 16% | -13% | -1%
CCOc1ccccc1CNC(=O)c1cccc(NC(=O)c2nsc3ccccc23)c1 | x | x | x | 13% | x | -7%
O=C(Oc1ccc(=O)n(-c2ccccc2)n1)c1cccc(Cl)c1 | -12 | 1% | 6.7µM* | -16% | 1% | -9%
COc1ccccc1NC(=O)c1c([N+](=O)[O-])cnn1C | -1 | 0% | -14% | -13% | -7% | -11%
O=C(N/N=C/c1ccc(OC(=O)c2ccccc2Cl)cc1)c1ccccn1 | -6 | -5% | 0% | -20% | -9% | -1%
O=C(NCc1ccc2c(c1)CCN2C(=O)c1ccccc1)c1ccco1 | x | x | x | 6% | x | -18%
CCOc1ccc(NS(=O)(=O)c2ccc3c(c2)N(C(C)=O)CCS3)cc1 | -22 | -2% | 27µM* | -18% | 9% | -2%

Screens: PubChem BioAssay, National Center for Advancing Translational Sciences (NCATS)
